Results taken from PubChem BioAssay (EPA / NIEHS).
Activity calls are given as the source filed them. Rule for the calls: active = hit-call score of the fitted dose curve at least 0.9, where 1 is the maximum; inactive = score below 0.9.

read-out: DNA damage-inducible transcript 3 (DDIT3), DDIT3 (gene 1649); assay: LTEA_HepaRG_DDIT3: Life Technologies and Expression Analysis (LTEA) Assay for DNA damage-inducible transcript 3 (DDIT3) using HepaRG (AID 2283488); settings: mRNA level, 48 h; actives raise or lower the signal
Method in brief: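 HepaRG cells, 48 h after plating, exposed 48 h in serum-free induction medium to 8 half-log concentrations up to 100 uM in 0.5% DMSO, in duplicate. DDIT3 mRNA measured by TaqMan qRT-PCR, normalized to ACTB, GAPDH and POLR2A. Fitted bidirectionally against DMSO.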

| SMILES | outcome | AC50 |
| --- | --- | --- |
| Cc1cccc([N+](=O)[O-])c1C | inactive | – |
| CCCc1cc(=O)[nH]c(=S)[nH]1 | inactive | – |
| O=c1[nH]cc(F)c(=O)[nH]1 | inactive | – |
| CC1=C(/C=C/C(C)=C/C=C/C(C)=C/CO)C(C)(C)CCC1 | inactive | – |
| Cc1ccc(C)c(O)c1C | inactive | – |
| CNCc1cc(F)ccc1Oc1ccc(Cl)c(Cl)c1 | – | 77 µM (active) |
| Cc1cc(NC(=O)C(=O)O)cc(C)c1Oc1ccc(O)c2c1CCC2 | inactive | – |
| Clc1cc(Cl)c(Cl)cc1Cl | inactive | – |
| FC(F)(F)C(F)(F)C(F)(F)C(F)(F)C(F)(F)C(F)(F)CCI | inactive | – |
| COc1cc(C=O)ccc1O | inactive | – |
| Oc1ccc2ccccc2c1N=Nc1ccccc1 | inactive | – |
| NS(=O)(=O)c1cc2c(cc1Cl)NCNS2(=O)=O | inactive | – |
| Cc1ccc2ncccc2c1 | inactive | – |
| CCCCCCCCCCCCCCCC | inactive | – |
| Cc1oc(-c2ccccc2)nc1CCOc1cccc2c1ccn2CCC(=O)O | – | 79.2 µM (active) |
| Cc1c(C(=O)O)c(O)cc2c1C(=O)c1c(O)c([C@@H]3O[C@H](CO)[C@@H](O)[C@H](O)[C@H]3O)c(O)c(O)c1C2=O | inactive | – |
| CCCCc1ccc2c(n1)[C@@H](c1ccc(OC)cc1C[C@H](C)C(=O)O)[C@H](C(=O)O)[C@H]2c1ccc2c(c1)OCO2 | inactive | – |
| Oc1ccc2c(c1)OC[C@@H](N1CCC(O)(c3ccc(F)cc3)CC1)[C@H]2O | inactive | – |
| CCCCCCCCCCC | inactive | – |
| Cc1cccc(C)c1O | inactive | – |
| CCOC(=O)CCC(=O)OCC | inactive | – |
| C=CCOC(=O)c1ccccc1C(=O)OCC=C | inactive | – |
| Cc1ccc(C)c(C)c1 | inactive | – |
| NCCO | inactive | – |
| c1cc(-c2ccncc2)ccn1 | inactive | – |
| Cc1ccccc1Cl | inactive | – |
| CCCCCCCCCCCCCCCCCC(=O)O | inactive | – |
| CCCCCC(=O)O | inactive | – |
| C1CCC(SSC2CCCCC2)CC1 | inactive | – |

read-out: Pro-epidermal growth factor (Homo sapiens) (UniProt P01133); assay: LTEA_HepaRG_EGF: Life Technologies and Expression Analysis (LTEA) Assay for Epidermal growth factor (EGF) using HepaRG (AID 2283489); settings: mRNA level, 48 h; actives raise or lower the signal
Method in brief: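 EGF transcript measured by Fluidigm TaqMan qRT-PCR with three housekeeping genes for normalization, 48 h after dosing HepaRG cultures in duplicate (top 100 uM, half-log steps, 0.5% DMSO vehicle). Gain or loss relative to DMSO fitted.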

| SMILES | outcome | AC50 |
| --- | --- | --- |
| Cc1cccc([N+](=O)[O-])c1C | inactive | – |
| CCCc1cc(=O)[nH]c(=S)[nH]1 | inactive | – |
| O=c1[nH]cc(F)c(=O)[nH]1 | inactive | – |
| CC1=C(/C=C/C(C)=C/C=C/C(C)=C/CO)C(C)(C)CCC1 | – | 52.2 µM (active) |
| Cc1ccc(C)c(O)c1C | inactive | – |
| CNCc1cc(F)ccc1Oc1ccc(Cl)c(Cl)c1 | – | 79.4 µM (active) |
| Cc1cc(NC(=O)C(=O)O)cc(C)c1Oc1ccc(O)c2c1CCC2 | inactive | – |
| Clc1cc(Cl)c(Cl)cc1Cl | inactive | – |
| FC(F)(F)C(F)(F)C(F)(F)C(F)(F)C(F)(F)C(F)(F)CCI | inactive | – |
| COc1cc(C=O)ccc1O | inactive | – |
| Oc1ccc2ccccc2c1N=Nc1ccccc1 | inactive | – |
| NS(=O)(=O)c1cc2c(cc1Cl)NCNS2(=O)=O | inactive | – |
| Cc1ccc2ncccc2c1 | inactive | – |
| CCCCCCCCCCCCCCCC | inactive | – |
| Cc1oc(-c2ccccc2)nc1CCOc1cccc2c1ccn2CCC(=O)O | inactive | – |
| Cc1c(C(=O)O)c(O)cc2c1C(=O)c1c(O)c([C@@H]3O[C@H](CO)[C@@H](O)[C@H](O)[C@H]3O)c(O)c(O)c1C2=O | inactive | – |
| CCCCc1ccc2c(n1)[C@@H](c1ccc(OC)cc1C[C@H](C)C(=O)O)[C@H](C(=O)O)[C@H]2c1ccc2c(c1)OCO2 | inactive | – |
| Oc1ccc2c(c1)OC[C@@H](N1CCC(O)(c3ccc(F)cc3)CC1)[C@H]2O | inactive | – |
| CCCCCCCCCCC | inactive | – |
| Cc1cccc(C)c1O | inactive | – |
| CCOC(=O)CCC(=O)OCC | inactive | – |
| C=CCOC(=O)c1ccccc1C(=O)OCC=C | inactive | – |
| Cc1ccc(C)c(C)c1 | inactive | – |
| NCCO | inactive | – |
| c1cc(-c2ccncc2)ccn1 | inactive | – |
| Cc1ccccc1Cl | inactive | – |
| CCCCCCCCCCCCCCCCCC(=O)O | inactive | – |
| CCCCCC(=O)O | inactive | – |
| C1CCC(SSC2CCCCC2)CC1 | inactive | – |

read-out: Early growth response protein 1 (EGR1) transcription factor, EGR1 (gene 1958); assay: LTEA_HepaRG_EGR1: Life Technologies and Expression Analysis (LTEA) Assay for Early growth response protein 1 (EGR1) transcription factor using HepaRG (AID 2283490); settings: mRNA level, 48 h; actives raise or lower the signal
Method in brief: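 Differentiated human HepaRG cells in serum-free induction medium were exposed in duplicate for 48 h to eight concentrations (top 100 uM, half-log steps) in 0.5% DMSO. EGR1 mRNA was quantified by qRT-PCR, normalized to ACTB, GAPDH and POLR2A, and fitted bidirectionally versus DMSO.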

| SMILES | outcome | AC50 |
| --- | --- | --- |
| Cc1cccc([N+](=O)[O-])c1C | inactive | – |
| CCCc1cc(=O)[nH]c(=S)[nH]1 | inactive | – |
| O=c1[nH]cc(F)c(=O)[nH]1 | – | 70.9 µM (active) |
| CC1=C(/C=C/C(C)=C/C=C/C(C)=C/CO)C(C)(C)CCC1 | inactive | – |
| Cc1ccc(C)c(O)c1C | inactive | – |
| CNCc1cc(F)ccc1Oc1ccc(Cl)c(Cl)c1 | – | 83 µM (active) |
| Cc1cc(NC(=O)C(=O)O)cc(C)c1Oc1ccc(O)c2c1CCC2 | inactive | – |
| Clc1cc(Cl)c(Cl)cc1Cl | inactive | – |
| FC(F)(F)C(F)(F)C(F)(F)C(F)(F)C(F)(F)C(F)(F)CCI | inactive | – |
| COc1cc(C=O)ccc1O | inactive | – |
| Oc1ccc2ccccc2c1N=Nc1ccccc1 | – | 3.53 µM (active) |
| NS(=O)(=O)c1cc2c(cc1Cl)NCNS2(=O)=O | inactive | – |
| Cc1ccc2ncccc2c1 | inactive | – |
| CCCCCCCCCCCCCCCC | inactive | – |
| Cc1oc(-c2ccccc2)nc1CCOc1cccc2c1ccn2CCC(=O)O | – | 4.76 µM (active) |
| Cc1c(C(=O)O)c(O)cc2c1C(=O)c1c(O)c([C@@H]3O[C@H](CO)[C@@H](O)[C@H](O)[C@H]3O)c(O)c(O)c1C2=O | inactive | – |
| CCCCc1ccc2c(n1)[C@@H](c1ccc(OC)cc1C[C@H](C)C(=O)O)[C@H](C(=O)O)[C@H]2c1ccc2c(c1)OCO2 | inactive | – |
| Oc1ccc2c(c1)OC[C@@H](N1CCC(O)(c3ccc(F)cc3)CC1)[C@H]2O | inactive | – |
| CCCCCCCCCCC | inactive | – |
| Cc1cccc(C)c1O | inactive | – |
| CCOC(=O)CCC(=O)OCC | inactive | – |
| C=CCOC(=O)c1ccccc1C(=O)OCC=C | inactive | – |
| Cc1ccc(C)c(C)c1 | inactive | – |
| NCCO | inactive | – |
| c1cc(-c2ccncc2)ccn1 | inactive | – |
| Cc1ccccc1Cl | inactive | – |
| CCCCCCCCCCCCCCCCCC(=O)O | inactive | – |
| CCCCCC(=O)O | inactive | – |
| C1CCC(SSC2CCCCC2)CC1 | inactive | – |
